This passage reports growth results from PubChem BioAssay (NCI).

About 83,000 compounds went through this panel and 20% of them were active in at least one assay; those are over-represented in the sample as a whole.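 For each line, cells grew in 96-well plates with the test compound present at a single concentration for 48 hours.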 Unmarked numbers belong to inactive results. Active and inactive are the calls of the source. The calls were made as follows: active = growth percent below 10; inactive = the rest.

The subject of the test is MDA-MB-468 breast. Put plainly: NCI-60 one-dose screen, 48 h (100 = growth as untreated, 0 = no growth, -100 = all killed). The note with it: 10 µM unless noted.
In the case of `CC(=O)Oc1ccc(Cl)cc1`, the growth was 93.6%.

On to `COc1ccc(-n2c(C)nc3cc(OC)c(OC)cc3c2=O)cc1OC`, for which the growth was 114%.

For the compound `c1ccc2nc(OCCN3CC3)ccc2c1`, the growth is 69.3%.

Take `C=C1C(=O)O[C@H]2[C@H]1CC/C(COC(=O)C(=O)c1cn(Cc3ccccc3)c3ccccc13)=C\CC[C@@]1(C)O[C@@H]21`: the growth was -60.5% (active).

For the compound `O=C(Cc1ccccc1)c1ccccc1`, the growth was 106%.

With `CN(C)CCCOc1ccc2c(c1)c(C(=O)C(=O)NCCO)cn2Cc1ccccc1`, the growth was 117%.

`O=C1CN2CCC1CC2`: the growth was 104%.

As to `Oc1c(I)cc(I)cc1I`, the growth is 102%.

As for `COc1ccc(/C=C\c2cc(OC)c(OC)c(OC)c2)cc1N/C=C\C(=O)c1c[nH]c2ccccc12`, the growth is 11.3%.

Consider `CCn1c2ccccc2c2cc(C(=O)c3ccc(C)c4ccccc34)ccc21`, for which the growth is 25.4%.

For the compound `CCCCS(=O)(=O)Cl`, the growth is 104%.

As for `COc1cc2c(c(OC)c1OC)-c1ccc([O-])c(=O)cc1[C@@H](NC(C)=O)CC2.COc1cc2c(c(OC)c1OC)-c1ccc([O-])c(=O)cc1[C@@H](NC(C)=O)CC2.[Cu+2]`, the growth is 2.02% (active).

Consider `O=C(N/N=C\c1ccc(N(CCCl)CCCl)cc1)c1cccc([N+](=O)[O-])c1`, for which the growth was 68.1%.

In the case of `COC(=O)[C@@H](C)C[C@H](Cc1ccccc1)NC(=O)c1nc([C@@H](C[C@H](C(C)C)N(C)C(=O)[C@@H](NC(=O)[C@H]2CC(=O)CCN2C)C(C)C)OC(C)=O)sc1C(C)C`, the growth is 7.54% (active).

Regarding `O=[N+]([O-])c1cc([N+](=O)[O-])c(Cl)cc1Cl`, the growth was -73.8% (active).

For `C=C1[C@@H](C)C2[C@H](Cc3ccccc3)NC(=O)[C@]23[C@H](OC(C)=O)/C=C/[C@@](C)(O)C(=O)[C@@H](C)C/C=C/[C@H]3[C@@H]1O` (stereo partly specified), the growth was 45.2%.

Consider `Nc1nnnc2nc[nH]c12`, for which the growth is -11.9% (active).

With `O=C(c1ccccc1O)c1[nH]c(Cl)c(Cl)c1-n1c(C(=O)c2ccccc2O)cc(Cl)c1Cl`, the growth is -13.8% (active).

Turning to `O=C1C2C(C(=O)[N]1[Hg][c]1cccs1)C1(Cl)C(Cl)=C(Cl)C2(Cl)C1(Cl)Cl` (stereo unspecified), the growth was -83.7% (active).

For `CC(=O)OC1C(OC/C2=C/C3[C@@H](C(C)C)CC=C(C)[C@@H]3CC(OC(=O)/C=C/c3cn(C)cn3)[C@]3(C)C=C[C@@]2(O)O3)OCC(O)C1O` (stereo partly specified), the growth was -19.2% (active).

For the compound `COc1ccc(/C=C\c2cc(OC)c(OC)c(OC)c2)cc1OCC(=O)Nc1nc2ccc(F)cc2s1`, the growth is 37.3%.

`NCCc1cc(O)c(O)cc1O`: the growth is 96.2%.

Turning to `COC(=O)C1CCC(NC(=O)c2csc([C@@H](C[C@H](C(C)C)N(C)C(=O)[C@@H](NC(=O)[C@H]3CCCCN3C)C(C)C)OC(C)=O)n2)CC1` (stereo partly specified), the growth is 27.9%.

In the case of `COC(=O)CCP(CCC(=O)OC)c1ccccc1`, the growth was 105%.

With `CC(=O)OC1CCC2C3CCC4=C/C(=N/OC(=O)c5ccc(N(CCCl)CCCl)cc5)CCC4(C)C3CC(C)C12` (stereo unspecified), the growth is 67.2%.

On to `CC(N)Cc1ccc(O)cc1` (stereo unspecified), for which the growth was 107%.

Take `CC[C@]12C=CCN3CC[C@]4(C(=C(C(=O)OC)C1)Nc1cc(OC)c(OC(C)=O)cc14)[C@@H]32`: the growth is 50.3%.

Take `COc1ccc(Nc2ccc([N+](=O)[O-])cc2[N+](=O)[O-])cc1CN(CCCl)CCCl`: the growth is 10.1%.

For `CCC(C)(C)O`, the growth was 104%.

With `CCCC[C@H](NC(=O)[C@H]1CCCN1C)C(=O)N(C)[C@H](C[C@@H](OC(C)=O)c1nc(C(=O)N[C@@H](Cc2ccccc2)C[C@H](C)C(=O)OCC)cs1)C(C)C`, the growth was 7.04% (active).

In the case of `Cc1cc(C(C)(C)c2ccc(O)c(C)c2)ccc1O`, the growth is 87.8%.

Consider `C/C(=C\c1cc(C(F)(F)F)nn1CCNC(=O)OC(C)(C)C)[C@@H]1C[C@@H]2O[C@]2(C)CCC[C@H](C)[C@H](O)[C@@H](C)C(=O)C(C)(C)[C@@H](O)CC(=O)O1`, for which the growth was 58.6%.

As to `C[C@]12CC[C@H]3[C@@H](C[C@@H]4SC(Nc5ccccc5)=N[C@@]45CC(O)CC[C@]35C)[C@@H]1CCC2O` (stereo partly specified), the growth was -1% (active).

On to `c1ccc2c(c1)O[As](O[As]1Oc3ccccc3O1)O2`, for which the growth is 10.7%.

Consider `C[n+]1c(/C=C/c2ccc(N(CCCl)CCCl)cc2)sc2ccccc21`, for which the growth was -0.963% (active).

Take `OCCN=Cc1c[nH]c2ccccc12`: the growth was 119%.
